Experimental data: PubChem BioAssay AID652042 (Broad Institute, 2013)
The campaign covered roughly 1,100 compounds. About 350 (32%) were called active. How the calls were made is not given here. Not all results are given here. Entries with a potency or affinity are not part of this list.

assay: CEM21 lymphoblast cell cytotoxicity, dose response, cytotoxicity control for viral fusion inhibitor project, CellTiter-Glo luminescence, cherry-picked (AID 652042); conditions: CEM21 cells viability, CellTiter-Glo ATP luminescence, 24 h; series mostly up to 35 µM

| Compound | activity change, negative = cytotoxicity |
| --- | --- |
| COc1ccc(S(=O)(=O)N2CCCCC2)cc1NC(=O)Cc1sc(C)nc1-c1ccc(F)cc1 | inactive |
| COc1ccc(S(=O)(=O)N2CCCCC2)cc1NC(=O)CCCOc1ccc(C)cc1 | inactive |
| COc1ccc(NC(=O)c2cc(CC(C)C)nc3ccccc23)cc1 | inactive |
| CC[C@@]12C(=O)N(c3cccc(F)c3)C(=O)N1[C@H](c1ccc(Cl)cc1)[C@@H]1C(=O)N(C3CCCCC3)C(=O)[C@@H]12 | inactive |
| Nc1ccc(-c2nc3ccc(C(=O)O)cc3s2)cc1 | inactive |
| COc1ccccc1CNC(=O)C[C@H]1C[C@@H]2c3cc(NC(=O)c4cccnc4)ccc3O[C@@H]2[C@@H](CO)O1 | inactive |
| COC(=O)c1c(C)oc(C)c1S(=O)(=O)NC(c1ccccc1)c1ccccc1 | inactive |
| Cc1cc(C)n2nc(NCc3cccc(Br)c3)nc2n1 | inactive |
| COc1ccc(Nc2c(CCc3ccccc3)nc3nc(C)cc(C)n23)cc1 | inactive |
| Cc1cc(Oc2ccc(C#N)cc2)nc(NCc2ccccc2)n1 | inactive |
| CCOc1ccc(C(C)=O)cc1COC(=O)c1ccccc1C(=O)N(C)Cc1ccccc1 | inactive |
| Clc1ccc(OCCN2CCN(c3ncnc4sccc34)CC2)cc1 | inactive |
| Cc1ccc(Cn2ncc3c(N4CCN(c5ccc(C)cc5)CC4)ncnc32)cc1 | inactive |
| CSc1ncccc1C(=O)OCC(=O)Nc1ccc(C)c(S(=O)(=O)N2CCOCC2)c1 | inactive |
| O=C(COC(=O)c1cccc(S(=O)(=O)N2CCOCC2)c1)NCc1ccccc1 | inactive |
| COc1ccc(S(=O)(=O)Nc2ccc3c(c2)CC(=O)N([C@H](C)CO)C[C@H](C)[C@H](CN(C)S(=O)(=O)c2ccccc2)O3)cc1 | inactive |
| Cc1noc(C)c1S(=O)(=O)N(C)C[C@H]1Oc2ccc(NC(=O)Nc3ccccc3)cc2CC(=O)N([C@H](C)CO)C[C@H]1C | inactive |
| C=CC[n+]1c(-c2ccc(OC)c(OC)c2)csc1NNC(=O)Nc1ccccc1 | inactive |
| C=C1CCN([C@@H](CC(C)C)C(=O)Nc2ccc(OC)cc2)S(=O)(=O)c2ccccc21 | inactive |
| Cc1nn(C)c(Cl)c1NC(=O)OCc1ccc(Cl)cc1Cl | inactive |
| O=C(Nc1ccc(Cl)cn1)C1CCCN1S(=O)(=O)c1cccc2ccccc12 (stereo not drawn) | inactive |
| CNc1nc2c(c(=O)n(C)c(=O)n2C)n1Cc1ccccc1 | inactive |
| CC(Cl)=CCn1c(NCCc2ccccc2)nc2c1c(=O)n(C)c(=O)n2C | inactive |
| O=C(N[C@@H]1CC[C@H](CCNS(=O)(=O)c2ccc(F)cc2)O[C@@H]1CO)C1CC1 | inactive |
| CCOC(=O)C1CCCN(Cc2nc(N)nc(Nc3ccc(OC)cc3)n2)C1 (stereo not drawn) | inactive |
| O=C(CN1C(=O)c2ccccc2S1(=O)=O)c1ccccc1Cl | inactive |
| C[C@H]1CN([C@@H](C)CO)C(=O)c2cccc(NS(=O)(=O)c3ccc(Cl)cc3)c2O[C@@H]1CN(C)Cc1ccc(C(F)(F)F)cc1 | inactive |

| Compound | activity change, negative = cytotoxicity |
| --- | --- |
| C[C@H]1CN([C@@H](C)CO)C(=O)c2cc(NS(C)(=O)=O)ccc2O[C@@H]1CN(C)Cc1ccc(Cl)c(Cl)c1 | inactive |
| Cc1ccc(S(=O)(=O)Nc2ccc3c(c2)CC(=O)N([C@H](C)CO)C[C@H](C)[C@H](CN(C)S(=O)(=O)c2ccccc2)O3)cc1 | inactive |
| C[C@H](CO)N1C[C@H](C)[C@H](CN(C)S(=O)(=O)c2ccc(F)cc2)Oc2ccc(NS(=O)(=O)c3ccccc3)cc2CC1=O | inactive |
| C[C@H](CO)N1C[C@H](C)[C@H](CN(C)S(=O)(=O)c2ccccc2)Oc2ccc(NS(=O)(=O)c3ccc(F)cc3)cc2CC1=O | inactive |
| C[C@@H]1CN([C@H](C)CO)C(=O)c2cccc(NS(=O)(=O)c3ccc(F)cc3)c2O[C@@H]1CN(C)Cc1ccc(C(F)(F)F)cc1 | inactive |
| C[C@@H]1CN([C@H](C)CO)C(=O)c2cccc(NS(=O)(=O)c3ccc(Cl)cc3)c2O[C@H]1CN(C)CC1CCCCC1 | inactive |
| C[C@H](CO)N1C[C@H](C)[C@H](CN(C)C(=O)Nc2ccccc2)Oc2c(NS(=O)(=O)c3ccc(F)cc3)cccc2C1=O | inactive |
| Clc1ccc2c(c1)C(C1=NCCN1)c1ccccc1CS2 (stereo not drawn) | inactive |
| C[C@@H]1CN([C@@H](C)CO)C(=O)c2cc(NC(=O)c3ccccc3)ccc2O[C@@H](C)CCCCO[C@H]1CN(C)Cc1ccc(C(=O)O)cc1 | inactive |
| Cc1cc(C)c(S(=O)(=O)N2CCCCC2)cc1N(C)S(=O)(=O)c1ccc(Cl)cc1 | inactive |
| CC1CCC(NC(=O)CCn2ccc3cc(S(=O)(=O)N4CCCC4)ccc32)CC1 (stereo not drawn) | inactive |
| CC(=O)C1=C(C)N(Cc2ccc(Br)cc2)C(=S)NC1c1cccc(Cl)c1 (stereo not drawn) | inactive |
| COc1ccc(C2=Nn3c(nnc3-c3ccncc3)SC2)cc1 | inactive |
| C=CCN(Cc1ccc(OC)c(OC)c1)C(=O)c1cc2cc(F)ccc2[nH]1 | inactive |
| COc1ccc(-c2noc(CCCC(=O)O)n2)cc1 | inactive |
| COc1cccc(NC(=O)Nc2cccc(C(=O)O)c2)c1 | inactive |
| CN(C)c1ccc(O)c2c1CC1CC3[C@@H](N(C)C)C(=O)C(C(N)=O)=C(O)[C@]3(O)C(=O)C1=C2O (stereo partly drawn) | inactive |
| CC1(C)CC2CC(C)(CN2S(=O)(=O)c2cccc(C(=O)OCC(=O)NC(N)=O)c2)C1 (stereo not drawn) | inactive |
| COc1ccccc1C(=O)NC(CCSC)C(=O)N1CCN(C/C=C/c2ccccc2)CC1 (stereo not drawn) | inactive |
| COCCn1c(=S)[nH]c2cc(C(=O)N3CCN(Cc4ccc5c(c4)OCO5)CC3)ccc2c1=O | inactive |
| CCCCCn1c(=O)[nH]c2cc(C(=O)N3CCN(Cc4ccc5c(c4)OCO5)CC3)ccc2c1=O | inactive |
| NC(=O)c1sc2nc3c(c(-c4cccs4)c2c1N)CCCCC3 | inactive |
| C[C@H](CO)N1C[C@H](C)[C@H](CN(C)S(=O)(=O)c2ccccc2)Oc2ncc(/C=C/c3ccccc3)cc2C1=O | inactive |
| Cc1ccc(S(=O)(=O)N(C)C[C@@H]2Oc3ccc(NS(=O)(=O)c4c(C)noc4C)cc3CC(=O)N([C@H](C)CO)C[C@@H]2C)cc1 | inactive |
| C[C@H]1CN([C@@H](C)CO)C(=O)c2c(c3ccccc3n2C)-c2ccccc2CO[C@H]1CN(C)C(=O)CCC(F)(F)F | inactive |
| CCOC(=O)[C@@H]1[C@H]2COc3ccc(Br)cc3[C@@H]2N2C(=O)N(c3ccccc3)C(=O)[C@@]12C | inactive |
